A number with no mark means an inactive call. How the calls were made is not given here.
Biological target: Pantothenate synthetase (Mycobacterium tuberculosis (strain ATCC 25618 / H37Rv)) (UniProt P9WIL5)
Assay: Coupled enzyme confirmation of inhibitors against recombinant Mtb PanC (AID 375);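 further: 0% = full reaction with vehicle and 100% = no enzyme background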
Conditions: coupled enzyme assay; at 10 µM, stronger effect = higher value

Pantothenate synthetase (Mycobacterium tuberculosis (strain ATCC 25618 / H37Rv)), sequence (P9WIL5 whole entry, looked up): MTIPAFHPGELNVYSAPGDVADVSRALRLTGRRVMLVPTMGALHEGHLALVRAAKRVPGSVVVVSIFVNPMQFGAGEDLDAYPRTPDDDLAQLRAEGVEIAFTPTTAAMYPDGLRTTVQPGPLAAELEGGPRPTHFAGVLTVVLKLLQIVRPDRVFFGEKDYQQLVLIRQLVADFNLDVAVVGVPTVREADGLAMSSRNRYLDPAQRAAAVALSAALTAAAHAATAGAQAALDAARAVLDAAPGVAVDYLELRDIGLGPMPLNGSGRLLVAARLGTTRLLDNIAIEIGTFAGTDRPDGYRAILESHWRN

SMILES | inhibition
Cc1ccc(S(=O)(=O)NCC(=O)N(CC(=O)NC2CCCCC2)Cc2ccco2)cc1 | 11%
Cc1nnc(NC(=O)c2ccccc2F)s1 | 0%
COc1ccc(N2CCN(c3ccc(NC(=O)C4CCCCC4)cc3C#N)CC2)cc1 | 0%
Cc1cccc(C)c1-n1nnnc1SCSc1nnnn1-c1c(C)cccc1C | 1%
CCCCOc1ccc(-c2nnc(N)s2)cc1 | 0%
CCOC(=O)C1=C(C)Nc2nc(SCC(=O)OC)nn2C1c1cc(F)cc(F)c1 (centres undefined) | 3%
Cc1cccc(-n2c(=O)cc(N3CCN(c4ccc(F)cc4)CC3)[nH]c2=O)c1 | 0%
COc1cc(C(=O)Nc2cccc(-c3nc4cc(C)ccc4o3)c2)cc(OC)c1OC | 3%
O=C(CN1CCN(c2ncc(C(F)(F)F)cc2Cl)CC1)Nc1ccc2c(c1)OCO2 | 0%
COc1cccc(N2CCN(c3c4c(nc5ncnn35)CCC4)CC2)c1 | 0%
COc1ccc(OC)c(Nc2ncnc3c2cnn3-c2ccccc2)c1 | 0%
CC(=O)OCC(=O)[C@@]1(O)CC[C@H]2[C@@H]3CCC4=CC(=O)C=C[C@]4(C)[C@H]3[C@@H](O)C[C@@]21C | 0%
Cc1cc(C)c(NC(=O)CSc2nnc(-c3ccncc3)n2Cc2ccco2)c(C)c1 | 0%
CCc1ccc(C(=O)NC2CCCCC2)s1 | 0%
COC(=O)c1ccc(Cl)c(NC(C)=O)c1 | 4%
CCSc1nc(O)c(C2OC(=O)c3c2ccc(OC)c3OC)c(=O)n1-c1ccccc1 (centres undefined) | 0%
Cc1ccc(NC(=O)c2ccco2)cc1NC(=O)CSc1nnc(-c2cccs2)n1C | 3%
CC(=O)[C@@]1(O)CC[C@H]2[C@@H]3CCC4=CC(=O)CC[C@]4(C)[C@H]3[C@@H](O)C[C@@]21C | 0%
COc1cccc(OCC(O)CN2CCN(CCO)CC2)c1 (centres undefined) | 0%
CC(CCc1ccccc1)NC(=O)C1CCN(S(=O)(=O)c2cnc[nH]2)CC1 (centres undefined) | 4%

SMILES | inhibition
COc1cccc(OC)c1OCCCSc1nc(C)cc(=O)[nH]1 | 0%
COc1ccc(-n2c(=O)[nH]cc(C(=O)Nc3ccc(NC(C)=O)cc3)c2=O)cc1 | 6%
COc1ccc(C)cc1S(=O)(=O)N1CCN(S(=O)(=O)c2cc(C)ccc2OC)CC1 | 5%
Cc1cccc(N2CCN(C(=O)Cn3ccc4ccccc4c3=O)CC2)c1C | 0%
O=C(NCCc1c[nH]c2ccccc12)c1ccc(S(=O)(=O)NCc2ccco2)cc1 | 0%
CCC(C)(C(=O)NC1CCCC1)N(Cc1cccs1)C(C)=O (centres undefined) | 2%
CCOC(=O)CC1=C(C(=O)OCC)C(c2ccc(C)o2)C(C#N)=C(N)O1 (centres undefined) | 0%
Nc1nonc1NC(=O)CSc1nc2ccccc2s1 | 0%
Cn1cccc1-c1nc2ccc(NC(=O)c3ccco3)cc2[nH]1 | 6%
Cc1cnc(NC(=O)C2=C(O)c3ccccc3S(=O)(=O)N2C)s1 | 0%
CCOC(=O)C1CCCN(CCCc2ccccc2)C1 (centres undefined) | 0%
Cc1occc1C(=O)Nc1nnc(C2CCCCC2)s1 | 0%
COc1ccc(CC(NC(C)=O)C(=O)NC2CCN(C(=O)Nc3ccc(C#N)cc3)CC2)cc1OC (centres undefined) | 10%
CN(C)C(=O)CN(C)S(=O)(=O)c1ccc(Cl)cc1 | 0%
O=C(CN1C(=O)c2ccccc2C1=O)Nc1ccccc1C(=O)N1CCCC1 | 1%
Cc1ccc2c(c1)-c1cc(C)nn1C(c1ccc3c(c1)OCO3)N2 (centres undefined) | 0%
CCOC(=O)c1cc2c(=O)n3ccccc3nc2n(CC2CCCO2)c1=NC(C)=O (centres undefined) | 4%
CC(=O)Nc1sc2c(c1CN1CCN(c3ccccn3)CC1)CCCC2 | 2%
CCN(CC)c1nc(N(CC)CC)[nH]c(=O)n1 | 0%

Reference: PubChem BioAssay
